These results are taken from PubChem BioAssay (EPA / NIEHS).

In general, AC50 refers to the concentration giving half of the maximal activity seen.

Activity calls are given as the source filed them. How the source made its calls: active means hit-call score of the fitted dose curve at least 0.9, where 1 is the maximum; inactive means score below 0.9.

A short description of this assay: CCTE_Harrill_HTTr_Apoptosis_PRF_DMEM_12hr: (Pilot) CCTE's 12-hour Apoptosis Assessment for the High-Throughput Transcriptomics (HTTr) Platform, in MCF-7 cells cultured in phenol red-free DMEM + 10% charcoal-stripped fetal bovine serum, Harrill Lab (AID 2283985). An excerpt: This is a cell-based assay that evaluates apoptosis using high content imaging to evaluate activation of caspase-3/7 using the CellEvent Caspase 3/7 Green detection reagent in 384-well format.One of seven assay components measured from the CCTE_Harrill_HTTr_Apoptosis assay. This was part of a pilot experiment. This is a cell-based assay that evaluates apoptosis in MCF-7 cells cultured in phenol red-free DMEM + 10% charcoal-stripped fetal bovine serum. High content imaging is used to evaluate activation of caspase-3/7 using the CellEvent Caspase 3/7 Green detection reagent. Measurements are taken at 12 hours after chemical dosing in 384-well format.The assay component endpoint CCTE_Harrill_HTTr_Apoptosis_PRF_DMEM_12hr was analyzed with bidirectional fitting relation to DMSO as the negative control and baseline of activity. Using a type of viability reporter, gain-of-signal activity can be used to evaluate activation of caspase-3/7 using the CellEvent Caspase 3/7 Green detection reagent to understand changes in apoptosis. To generalize the intended target to other relatable targets, this assay endpoint is annotated to cell cycle, where the subfamily is apoptosis.
Chemicals were tested in MCF7 cells in an eight point dilution series with a twelve hour exposure duration.
For the compound `S=C([S-])NCCNC(=S)[S-].[Mn+2]`, the outcome was inactive.
On the same count and under the same terms, the value for `CCOC(=O)C(C)(C)Oc1ccc(Cl)cc1` was “inactive”.
In the case of `CCC(=C(c1ccc(O)cc1)c1ccc(OCCN(C)C)cc1)c1ccccc1`, the AC50 was 80.6 µM (active).
With `CC(C)C(=O)Nc1ccc([N+](=O)[O-])c(C(F)(F)F)c1`, the outcome was inactive.
Same read-out and setting: the value for `Nc1nc(Cl)nc2c1ncn2[C@H]1C[C@H](O)[C@@H](CO)O1` was “inactive”; that for `CC(=O)O[C@]1(C(C)=O)CC[C@H]2[C@@H]3C=C(Cl)C4=CC(=O)[C@@H]5C[C@@H]5[C@]4(C)[C@H]3CC[C@@]21C` was “inactive”; that for `CC1(C)NC(=O)N(c2ccc([N+](=O)[O-])c(C(F)(F)F)c2)C1=O` was “inactive”.
As for `CC(C)(c1ccc(O)cc1)c1ccc(O)cc1`, the outcome was inactive.
In the case of `CCCCc1oc2ccccc2c1C(=O)c1cc(I)c(OCCN(CC)CC)c(I)c1`, the outcome was inactive.
`Cc1oc(-c2ccccc2)nc1CCOc1ccc(C[C@H](Nc2ccccc2C(=O)c2ccccc2)C(=O)O)cc1`: the result was inactive.
Turning to `C=CCOC(Cn1ccnc1)c1ccc(Cl)cc1Cl` (stereo unspecified), the result was inactive.
With `N[C@@H](Cc1cc(I)c(Oc2ccc(O)c(I)c2)c(I)c1)C(=O)O`, the result was inactive.
Turning to `CC(C)CCCCCCc1ccc(O)cc1`, the AC50 is 61.8 µM (active).
On to `CC[C@H](C)C(=O)O[C@H]1C[C@@H](C)C=C2C=C[C@H](C)[C@H](CC[C@@H]3C[C@@H](O)CC(=O)O3)[C@H]21`, for which the result was inactive.
For `CCC(C)(C)C(=O)O[C@H]1C[C@@H](C)C=C2C=C[C@H](C)[C@H](CC[C@@H]3C[C@@H](O)CC(=O)O3)[C@H]21`, the result was inactive.
For `O=C(O)Cc1cc(I)c(Oc2cc(I)c(O)c(I)c2)c(I)c1`, the result was inactive.
Consider `C[C@]12CC[C@@H]3c4ccc(O)cc4C[C@@H](CCCCCCCCCS(=O)CCCC(F)(F)C(F)(F)F)[C@H]3[C@@H]1CC[C@@H]2O` (stereo partly specified), for which the outcome was inactive.
With `Cc1nn(C)c(Oc2ccccc2)c1C=NOCc1ccc(C(=O)OC(C)(C)C)cc1`, the result was inactive.
`CCN(CC)CCOc1ccc(C(=C(Cl)c2ccccc2)c2ccccc2)cc1`: the AC50 was 81.6 µM (active).
With `Cc1c(C)c2c(c(C)c1O)CCC(C)(COc1ccc(CC3SC(=O)NC3=O)cc1)O2` (stereo unspecified), the outcome was inactive.
For the compound `CC(C)OC(=O)C(C)(C)Oc1ccc(C(=O)c2ccc(Cl)cc2)cc1`, the outcome was inactive.
